# Experimental data reported in the supplement of paper PMC8728848.
# This is one part of a sample in which the strongest signals are shown more often than they occur.
# B1: Cp ZmpB (Clostridium perfringens), Q0TR08 (protein)
# chain: MNKRKIAAIILATMITNLSATTIDVLAQELNTKNNSKVEVSHDDESHQARVSKFDLYNSDKLDAYNQEFQVSRSNIKSINNNGGKYNSSTIDKAIDGNLETHWETGKPNDANFTNEVVVTFNEITNIDRIVYSARRDSARGKGFAKEFEIYASLKDEGDDFNLVSSGEYTESTRDLVEIKFNPTDFKRLKFKFKKADQNWASAAEFMFYKEDKLNEKFNGLFTDSSMNKVSEEFNTLEKLNAFENELKDHPIYDLYKEGLNNARAILTETSENPTKATLGQITYNLNDDYNNQYRMPYKNIKAIKNNGRHYAAQNIEKAIDNDVNTYWETGTLNSSSFNNEVEVEFNDLVTLDRIVYGSRQSDLKGFAEEVYIYASRTSKGDTYKLVATGAHEATKGLVEAKFEPTEFKRVKFKFKKSKQNSATLNELMFYKPDEVYSSIPKLFTDGTMSELSEEFNSLEKINAFKEKAKNHPLYNDFNETIELAESLISNPRKEDVLELEMRGDSISEAKKRKVWNFQDWQITGLSARAGDKITVYVDVAEGDPTPTLLYKQSLTQHGGATSFQLKPGKNEITIPEINYESNGIPKDVIQGGDLFFTNYKSDSQKRAPKVRIEGASKYPVFILGKSDENEVMKELEAYVEKIKAEPKTTPNIFAVSSNKSLEFVQATYALDWYKKNNKTPKYTAEQWDQYIADAMGFWGFDNSKDVNSDFNFRIMPMVKNLSGGAFMNAGNGVIGIRPGNQDAILAANKGWGVAHELGHNFDTGGRTIVEVTNNMMPLFFESKYKTKTRITDQNIWENNTYPKVGLDDYSNNELYNKADSTHLAQLAPLWQLYLYDNTFYGKFERQFRERDFGNKNREDIYKSWVVAASDAMELDLTEFFARHGIRVDDKVKEDLAKYPKPDKKIYYLNDLAMNYKGDGFTENAKVSVSTSGSNGNIKLSFSVDDENKDNILGYEIRRDGKYVGFTSNDSFVDTKSNLDEDGVYVVTPYDRKLNTLNPIEVNALQPTLSVNPVITLALGEEFNEEEYIVAKDIKGNSLSESVKVKSSNVNTSKVGEYEVLYSLEDSKGNEYTKTSKVNVVSRKEYMSDLTPKQSSNGWGTVRKDKSISGGVIGLTRDGDFVDYNKGLGLHSNAEYVYDLEGKDYDYFESYVGVDKAMSSRPASSVIFKVLVDGEEKFNSGVMRSTTPQKYVKVDVKNAKELKLIVNDAGDGDSSDHASFGDAKLATLSSKPIIKGENLAYSMDEKVDLMKGITATDIEDGNITSKVQIKSSDFVEGKSGIFTVVYSVTDSDGLTSECSRTIAVTDKETQLSDLNWKSATIGSGSVRKDRAVSGNQIRLLNEDNSVETFAKGIGTHSYSEIVYNSEGYDIFDTWVGIDRHVADKKVSSVKFKVYVDGELKAETDVMRIDTPKKRLVVDVRNSKEIKLVVDVADNGNNWDHADWADAKFRNLAEYDASELNKAIEEAKKLDLNNYTEESSEALKNAISKGEEALLSKDKETINSALEELNKEMNSLVKVDLNAVINIPDKYLLKSIQNQLNKTGDITLGDMYSLTTLTLSGVEDLTGLENAKNLETLNMDYNEVKDLRPLSKLKKLNTLNAQEQFIAAGELKPSNGKVIGDSKVYNREGKNVAKTIRVVDKNGNTILEQDAKDEFTINTKDLSSGLYGVHVLFEDEGFSGVMFYLFNV
# How the values were obtained:
# Test in all cases: glycan array binding signal (z-score within array); higher = stronger binding
# Conditions in all cases: glycan notation: IUPAC condensed, linker removed
# Fuc(a1-2)Gal = biological target: Fuc(a1-2)Gal
# How it was run: (§1)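 Glycan array data came from 3228 arrays in the Consortium for Functional Glycomics database, and only arrays with an available protein sequence were kept. Glycan names were put into IUPAC-condensed notation, and columns mapping to the same glycan were averaged. The binding signal is a within-array Z-score, averaged across arrays of one protein sequence run at different concentrations or buffers and across linkers. A negative Z-score can be read as non-binding.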
# Fuc(a1-2)Gal(b1-3)GlcNAc = biological target: Fuc(a1-2)Gal(b1-3)GlcNAc
# How it was run: as §1
# Fuc(a1-2)Gal(b1-4)Glc6S = biological target: Fuc(a1-2)Gal(b1-4)Glc6S
# How it was run: as §1
# [1] = biological target: Fuc(a1-2)Gal(b1-4)[Fuc(a1-3)]GlcNAc(b1-2)Man(a1-3)[Fuc(a1-2)Gal(b1-4)[Fuc(a1-3)]GlcNAc(b1-2)Man(a1-6)]Man(b1-4)GlcNAc(b1-4)[Fuc(a1-6)]GlcNAc
# How it was run: as §1
# [2] = biological target: Fuc(a1-2)Gal6S(b1-3)GlcNAc
# How it was run: as §1
# [3] = biological target: Fuc(a1-2)[GalNAc(a1-3)]Gal(b1-4)GlcNAc
# How it was run: as §1
# [4] = biological target: Fuc(a1-2)[GalNAc(a1-3)]Gal(b1-4)GlcNAc(b1-2)Man(a1-3)[Fuc(a1-2)[GalNAc(a1-3)]Gal(b1-4)GlcNAc(b1-2)Man(a1-6)]Man(b1-4)GlcNAc(b1-4)[Fuc(a1-6)]GlcNAc
# How it was run: as §1
# [5] = biological target: Fuc(a1-3)[Gal(b1-4)]GlcNAc(b1-6)GalNAc
# How it was run: as §1
# [6] = biological target: Gal(a1-3)Gal(b1-3)GlcNAc(b1-3)GalNAc
# How it was run: as §1
# [7] = biological target: Gal(a1-4)Gal(b1-3)GlcNAc(b1-2)Man(a1-3)[Gal(a1-4)Gal(b1-3)GlcNAc(b1-2)Man(a1-6)]Man(b1-4)GlcNAc(b1-4)GlcNAc
# How it was run: as §1
# [8] = biological target: Gal(b1-3)GlcNAc(b1-2)Man(a1-3)[Gal(b1-3)GlcNAc(b1-2)Man(a1-6)]Man(b1-4)GlcNAc(b1-4)[Fuc(a1-6)]GlcNAc
# How it was run: as §1
# [9] = biological target: Gal(b1-3)GlcNAc(b1-6)[Gal(b1-3)]GalNAc
# How it was run: as §1
# [10] = biological target: Gal(b1-4)GalNAc(a1-3)[Fuc(a1-2)]Gal(b1-4)GlcNAc
# How it was run: as §1
# Gal(b1-4)GlcNAc(b1-2)Man = biological target: Gal(b1-4)GlcNAc(b1-2)Man
# How it was run: as §1
# [11] = biological target: Gal(b1-4)GlcNAc(b1-2)Man(a1-3)[Man(a1-6)]Man(b1-4)GlcNAc(b1-4)GlcNAc
# How it was run: as §1
# [12] = biological target: Gal(b1-4)GlcNAc(b1-3)Gal(b1-3)GlcNAc
# How it was run: as §1
# [13] = biological target: Gal(b1-4)GlcNAc(b1-3)Gal(b1-4)GlcNAc(b1-3)Gal(b1-4)GlcNAc(b1-2)[Gal(b1-4)GlcNAc(b1-3)Gal(b1-4)GlcNAc(b1-3)Gal(b1-4)GlcNAc(b1-6)]Man(a1-6)[Gal(b1-4)GlcNAc(b1-3)Gal(b1-4)GlcNAc(b1-3)Gal(b1-4)GlcNAc(b1-2)Man(a1-3)]Man(b1-4)GlcNAc(b1-4)[Fuc(a1-6)]GlcNAc
# How it was run: as §1
# [14] = biological target: Gal(b1-4)GlcNAc(b1-3)Gal(b1-4)GlcNAc(b1-3)Gal(b1-4)GlcNAc(b1-3)Gal(b1-4)GlcNAc(b1-2)[Gal(b1-4)GlcNAc(b1-3)Gal(b1-4)GlcNAc(b1-3)Gal(b1-4)GlcNAc(b1-3)Gal(b1-4)GlcNAc(b1-6)]Man(a1-6)[Gal(b1-4)GlcNAc(b1-3)Gal(b1-4)GlcNAc(b1-3)Gal(b1-4)GlcNAc(b1-3)Gal(b1-4)GlcNAc(b1-2)Man(a1-3)]Man(b1-4)GlcNAc(b1-4)[Fuc(a1-6)]GlcNAc
# How it was run: as §1
# [15] = biological target: Gal(b1-4)GlcNAc(b1-3)Gal(b1-4)GlcNAc(b1-3)Gal(b1-4)GlcNAc(b1-3)Gal(b1-4)GlcNAc(b1-3)Gal(b1-4)GlcNAc(b1-2)[Gal(b1-4)GlcNAc(b1-3)Gal(b1-4)GlcNAc(b1-3)Gal(b1-4)GlcNAc(b1-3)Gal(b1-4)GlcNAc(b1-3)Gal(b1-4)GlcNAc(b1-6)]Man(a1-6)[Gal(b1-4)GlcNAc(b1-3)Gal(b1-4)GlcNAc(b1-3)Gal(b1-4)GlcNAc(b1-3)Gal(b1-4)GlcNAc(b1-3)Gal(b1-4)GlcNAc(b1-2)Man(a1-3)]Man(b1-4)GlcNAc(b1-4)[Fuc(a1-6)]GlcNAc
# How it was run: as §1
# [16] = biological target: Gal(b1-4)GlcNAc(b1-3)Gal(b1-4)[Fuc(a1-3)]GlcNAc(b1-3)Gal(b1-4)[Fuc(a1-3)]GlcNAc
# How it was run: as §1
# [17] = biological target: Gal(b1-4)GlcNAc(b1-3)[Gal(b1-4)GlcNAc(b1-6)]Gal(b1-4)GlcNAc
# How it was run: as §1
# [18] = biological target: Gal(b1-4)GlcNAc(b1-6)[Gal(b1-4)GlcNAc(b1-3)]GalNAc
# How it was run: as §1
# [19] = biological target: Gal3S(b1-3)[Fuc(a1-4)]GlcNAc
# How it was run: as §1
binder,measurement,setting,value
B1,glycan array binding signal (z-score),Fuc(a1-2)Gal,22.4
same,glycan array binding signal (z-score),Fuc(a1-2)Gal(b1-3)GlcNAc,-0.148
same,glycan array binding signal (z-score),Fuc(a1-2)Gal(b1-4)Glc6S,-0.219
same,glycan array binding signal (z-score),[1],-0.251
same,glycan array binding signal (z-score),[2],-0.122
same,glycan array binding signal (z-score),[3],-0.068
same,glycan array binding signal (z-score),[4],-0.353
same,glycan array binding signal (z-score),[5],-0.181
same,glycan array binding signal (z-score),[6],-0.001
same,glycan array binding signal (z-score),[7],-0.252
same,glycan array binding signal (z-score),[8],-0.193
same,glycan array binding signal (z-score),[9],0.823
same,glycan array binding signal (z-score),[10],0.022
same,glycan array binding signal (z-score),Gal(b1-4)GlcNAc(b1-2)Man,0.161
same,glycan array binding signal (z-score),[11],-0.033
same,glycan array binding signal (z-score),[12],1.39
same,glycan array binding signal (z-score),[13],-0.102
same,glycan array binding signal (z-score),[14],-0.093
same,glycan array binding signal (z-score),[15],3.56
same,glycan array binding signal (z-score),[16],-0.332
same,glycan array binding signal (z-score),[17],-0.301
same,glycan array binding signal (z-score),[18],0.086
same,glycan array binding signal (z-score),[19],-0.055
